The values that follow come from PubChem BioAssay (NCATS).

Values without a mark were called inactive. Records with an inconclusive call do not appear. Calls of active or inactive are those of the source. The call rests on the fitted dose curve; in most records, active means well fitted curve in the direction sought with a large enough effect; inconclusive means small, poorly fitted or top-dose-only effect, or another doubt; inactive means no such curve, though single readings can be large; an effect the other way counts as inactive or inconclusive.

In assay [1] the target is Pyruvate kinase (Leishmania mexicana) (UniProt Q27686). Description: qHTS Validation Assay for Inhibitors of Leishmania Mexicana Pyruvate Kinase (AID 945).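 Further: 0% = DMSO only neutral control wells.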 To be noted: purified L. mexicana pyruvate kinase, enzyme activity, E451W mutant enzyme; series mostly up to 57.5 µM. In a few lines: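 Mutant LmPYK (E451W), 0.2 nM, plus 0.5 mM PEP and 0.1 mM ADP in 50 mM imidazole pH 7.2 containing 0.01% Tween 20 and 0.05% BSA. Incubated 1 h at room temperature; luminescence via PKLight, normalized to DMSO.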

A short description of assay [2]: qHTS Assay for Identification of Small Molecule Antagonists for Thrombopoietin (TPO) Signaling Pathway (AID 918). Further: potency means the concentration at half of the fitted maximal effect; nearly all actives have a fitted effect of over 60% in size. The following applies: TPO-dependent cell signaling reporter, antagonist mode. In a few lines: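 Antagonist mode at EC50 TPO (26 pM) in IL-3-free medium; murine Ba/F3 cells with human TPO receptor and GPIIb-promoter luciferase, 24 hrs at 37 C before luminescent detection.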
In general terms: Quantitative high-throughput screening tests each substance at several concentrations.

The nature of assay [3]: qHTS for compounds that reverse cellular toxicity of Amyloid beta (A-beta) peptide in yeast: LOPAC Validation Assay (AID 720559).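 Further: plate controls were DMSO for no effect and equimolar ferric chloride plus clioquinol rescue for full effect.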 To be noted: yeast expressing A-beta; series mostly up to 46.1 µM. In a few lines: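 Yeast cells expressing toxic A-beta were combined with pinned compounds in growth medium and incubated 48 hr at 30 C. Growth was read as absorbance at 600 nm and normalized to DMSO and to an equimolar FeCl3/clioquinol positive control.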

A short description of assay [4]: HepG2 viability counterscreen (readout 2: ATP content) against the NCATS DSHEA and TCM libraries (AID 1794840).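 Further: HepG2 cells exposed to substances for about 24 h; 0% is about no effect.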 To be noted: ATP content luminescence; series mostly up to 46.6 µM. Summed up:
(§1)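 HepG2 cells (1,000 cells/well) attached ~4 h, then treated ~24 h at 37C with substances. Protease activity read by GF-AFC (25 uM final, 30 min, Ex/Em 380/510 nm); ATP content then by CellTiter-Glo luminescence.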
On the technique in general: The purpose of a counterscreen is to sort out artefacts and off-target activity.

The nature of assay [5]: HepG2 viability counterscreen (readout 1: protease activity) against the NCATS DSHEA and TCM libraries (AID 1794841).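 Further: cells exposed to compounds for about 24 h before the protease read; 0% is about no effect.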 The following applies: qHTS concentration series; series mostly up to 46.6 µM. In a few lines: as §1
Assay [6] addresses Cytochrome P450 2D6 (Homo sapiens) (UniProt P10635). Put plainly: qHTS for inhibitors of CYP2D6 against the NCATS DSHEA and TCM libraries (AID 1919972). Further: on the % scale 0 is the no-effect control and ±100 the full control effect. The following applies: CYP2D6 enzymatic inhibition, luminescence qHTS; series mostly up to 58.3 µM. In a few lines: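 qHTS, concentration–response format with most substances from 19.5 nM. CYP2D6 + pro-luciferin substrate, 15 min with compound, then 1x NADPH regen, 30–45 min RT dark. Glo detection 30 min, luminescence. Quinidine control.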

The nature of assay [7]: KB-3-1 P-gp reporter qHTS against the NCATS DSHEA and TCM libraries (AID 1919975). Further: 0% is about no effect. To be noted: KB-3-1 parental cells, CellTiter-Glo luminescence viability, 72 h; series mostly up to 44.5 µM. Summed up:
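Parental KB-3-1 human cervical adenocarcinoma cells (500 cells/well, DMEM + 10% FBS) were treated with substances for ~72 h at 37C; viability was read by CellTiter-Glo luminescence.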

Assay [8] addresses Cytochrome P450 1A2 (Homo sapiens) (UniProt P05177). Put plainly: qHTS for inhibitors of CYPIA2 against the NCATS DSHEA and TCM libraries (AID 1919976).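 Further: light from luciferin formed by CYP1A2 from a pro-luciferin substrate; on the % scale 0 is the no-effect control and ±100 the full control effect.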 To be noted: recombinant CYP1A2 enzyme activity, luminescence; series mostly up to 63.1 µM. In a few lines: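 Furafylline served as the plate control. Compounds met CYP1A2 and pro-luciferin substrate 15 min before NADPH regeneration solution (1x) was added; after 30-45 min at RT, P450-Glo reagent was added for 30 min and luminescence was measured.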

The nature of assay [9]: qHTS Counterscreen for compound interference against the NCATS DSHEA and TCM libraries (AID 1919978). Further: % of control where 0% means no effect. To be noted: firefly luciferase detection reagent interference, luminescence. Summed up:
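D-luciferin (1 uM final) or 100 mM potassium phosphate buffer alone was preincubated 15 min at RT with compounds (19.5 nM to 39.8 uM final). Luciferin detection reagent was then added and luminescence read after 30 min at RT.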

Assay [10] is described as follows: Dual reporter qHTS for agonist of Pregnane X Receptor (hPXR) against the NCATS DSHEA and TCM libraries: Fluorescence readout (AID 1920058). Further: 0% is about no effect. To be noted: PXR dual reporter cells; series mostly up to 68.2 µM. In a few lines:
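In this qHTS counter-read, reporter-bearing HepG2 cells in charcoal-stripped serum received substances for approximately 24 h before viability was assessed fluorometrically with CellTiter-Fluor.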

The target of assay [11] is Nuclear receptor subfamily 1 group I member 2 (Homo sapiens) (UniProt O75469). Description: Dual reporter qHTS for agonist of Pregnane X Receptor (hPXR) against the NCATS DSHEA and TCM libraries: Luminescence readout (AID 1920059). Further: 0% is about no effect. The following applies: hPXR dual reporter cells, luciferase luminescence agonist; series mostly up to 68.2 µM. In a few lines: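 Luminescent PXR reporter read (ONE-Glo) after a CellTiter-Fluor viability read, following 24 h, 37C treatment of HepG2 cells stably carrying hPXR-Luc.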

Assay [12] has the same target. Description: Dual reporter qHTS for antagonist of Pregnane X Receptor (hPXR) against the NCATS DSHEA and TCM libraries: Luminescence Readout (AID 1920060). Further: 0% is about no effect. To be noted: hPXR dual reporter cells, luciferase luminescence, antagonist mode; series mostly up to 68.2 µM. Summed up: (§2)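 HepG2 hPXR-Luc, 2000 cells/well, charcoal-stripped FBS medium; 5 h attach; RIF 2 uM final; 24 h 37C/5% CO2; CellTiter-Fluor 1 h, fluor 405/540; ONE-Glo 30 min RT, lum.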

The nature of assay [13]: Dual reporter qHTS for antagonist of Pregnane X Receptor (hPXR) against the NCATS DSHEA and TCM libraries: Fluorescence Readout (AID 1920061). Further: 0% is about no effect. The following applies: PXR dual reporter cells, antagonist mode; series mostly up to 68.2 µM. Summed up:
as §2

Assay [14] can be described thus: Validation screen for small molecules that induce DNA re-replication in SW480 colon adenocarcinoma cells (AID 504364). Further: potency means the concentration at half of the fitted maximal effect. The following applies: DNA re-replication phenotype (high-content imaging); series mostly up to 46.1 µM. In a few lines:
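Hoechst-stained SW480 nuclei, imaged at 405 nm excitation after 48 hr compound exposure, were counted for elevated DNA content as the re-replication signal.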

In assay [15] the target is Glutaminase kidney isoform, mitochondrial (Homo sapiens) (UniProt O94925). Put plainly: qHTS for Inhibitors of Glutaminase (GLS): LOPAC Validation (AID 624146).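 Further: glutamate product detected by oxidase and peroxidase coupled Amplex red fluorescence gain; on the % scale 0 is the no-effect control and ±100 the full control effect; nearly all actives have a fitted effect of over 60% in size.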 The following applies: glutaminase enzyme activity inhibition; series mostly up to 46.1 µM. In a few lines: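 Compounds were pin-transferred onto hKGA, after which L-glutamine (1 mM solution) and a detection mix of glutamate oxidase, HRP and Amplex Red were added. Initial and 30 min RT fluorescence reads were collected.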

Assay [16] in a line: qHTS of Trypanosoma Brucei Inhibitors: LOPAC Validation (AID 624147). Further: 0% is about no effect. The following applies: purified enzyme assay, luminescence, 45 min; series mostly up to 57.5 µM. In a few lines: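 In this concentration-response screen, enzyme-free wells defined baseline while DMSO plates tracked drift. Each reaction combined TbPYK, substrate, compound and 130 uM ADP for 45 min at room temperature. Kinase-Glo Plus luminescence gave the signal.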

For assay [17], the target named is Cytochrome P450 2D6 (Homo sapiens) (UniProt P10635). Description: qHTS Assay for Inhibitors and Substrates of Cytochrome P450 2D6 (AID 891).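 Further: luciferin methyl ether substrate demethylated by CYP2D6 with NADPH regeneration; on the % scale 0 is the no-effect control and ±100 the full control effect; nearly all actives have a fitted effect of over 60% in size.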 To be noted: recombinant CYP2D6, luciferin-ME EGE luminescence; series mostly up to 57.1 µM. In a few lines: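 Luminescent read-out of luciferin formed by 5 nM human CYP2D6 demethylating 30 uM Luciferin-ME EGE (Km level) over 60 min at room temperature after NADPH regeneration addition. Data normalized to full inhibition by 1.43 uM quinidine.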

In assay [18] the target is D(1A) dopamine receptor (Homo sapiens) (UniProt P21728). Description: HTS Assay for Allosteric Agonists of the Human D1 Dopamine Receptor: Primary Screen for Potentiators (AID 488982). Further: potency means the concentration at half of the fitted maximal effect. To be noted: HEK293 T-REx D1 inducible cells, calcium flux, kinetic fluorescence; series mostly up to 8.37 µM. Summed up:
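Calcium flux in an inducible, force-coupled HEK293 Trex D1 line (overnight at 30 C): agonist mode is the 180 s kinetic read after compound; potentiator mode is the following 180 s read after dopamine at EC20.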
(Calcium flux is commonly read through the fluorescence of an indicator in the cells.)

In assay [19] the target is DNA dC->dU-editing enzyme APOBEC-3G (Homo sapiens) (UniProt Q9HC16). Description: qHTS for inhibitors of Vif-A3G interactions: Validation (AID 588379). Further: potency means the concentration at half of the fitted maximal effect. To be noted: Vif-A3G protein interaction assay; series mostly up to 46.1 µM. Summed up: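 Yellow fluorescence (Ex 488, Em 500-530) of Vif-coexpressing HeLa A3G-eYFP cells, scanned by Acumen cytometer, reports blocked A3G degradation. Cells plated at 700/well overnight at 37 deg C before compound addition, then a further overnight compound incubation at 37 deg C.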

Assay [20] is described as follows: qHTS Assay for Identifying Gametocytocidal Compounds (AID 743244).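 Further: on the % scale 0 is the no-effect control and ±100 the full control effect; actives lower the fluorescent signal which means gametocytes are killed.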 The following applies: P. falciparum 3D7 stage III-V gametocytes, alamarBlue, 72 h; max response: stronger effect = lower value. In a few lines:
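Using 20,000 stage III–V 3D7 gametocytes per well, compounds were incubated 72 h under 37 °C/5% CO2. Viability was then assessed by 24 h alamarBlue reduction, measured fluorometrically at 525/598 nm.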

Sequence of Cytochrome P450 2D6 (Homo sapiens) (P10635 whole entry, looked up): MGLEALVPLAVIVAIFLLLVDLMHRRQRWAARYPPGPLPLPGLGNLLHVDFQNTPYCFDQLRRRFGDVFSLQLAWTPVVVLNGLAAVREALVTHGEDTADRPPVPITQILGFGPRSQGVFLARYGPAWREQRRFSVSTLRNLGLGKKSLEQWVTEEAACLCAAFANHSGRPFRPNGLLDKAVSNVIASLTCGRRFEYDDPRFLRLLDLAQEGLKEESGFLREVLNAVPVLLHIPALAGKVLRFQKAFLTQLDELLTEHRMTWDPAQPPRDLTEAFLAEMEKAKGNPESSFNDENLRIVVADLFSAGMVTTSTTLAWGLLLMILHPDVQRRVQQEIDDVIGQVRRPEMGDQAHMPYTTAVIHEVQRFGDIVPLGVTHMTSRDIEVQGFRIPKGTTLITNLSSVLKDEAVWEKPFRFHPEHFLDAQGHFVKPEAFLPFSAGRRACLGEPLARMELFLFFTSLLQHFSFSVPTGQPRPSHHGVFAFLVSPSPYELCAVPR
Sequence of Nuclear receptor subfamily 1 group I member 2 (Homo sapiens) (O75469 whole entry, looked up): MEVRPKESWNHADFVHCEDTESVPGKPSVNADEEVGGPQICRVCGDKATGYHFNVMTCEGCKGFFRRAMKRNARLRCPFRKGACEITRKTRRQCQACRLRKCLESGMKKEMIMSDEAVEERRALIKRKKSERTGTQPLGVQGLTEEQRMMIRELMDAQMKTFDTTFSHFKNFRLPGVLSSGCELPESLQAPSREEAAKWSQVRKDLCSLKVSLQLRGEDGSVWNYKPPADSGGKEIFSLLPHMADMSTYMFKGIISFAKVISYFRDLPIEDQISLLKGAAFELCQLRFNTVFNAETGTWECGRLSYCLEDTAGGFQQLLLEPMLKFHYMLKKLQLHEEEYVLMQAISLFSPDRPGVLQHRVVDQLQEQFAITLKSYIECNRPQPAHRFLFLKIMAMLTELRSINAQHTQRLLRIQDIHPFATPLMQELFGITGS
Sequence of Cytochrome P450 1A2 (Homo sapiens) (P05177 whole entry, looked up): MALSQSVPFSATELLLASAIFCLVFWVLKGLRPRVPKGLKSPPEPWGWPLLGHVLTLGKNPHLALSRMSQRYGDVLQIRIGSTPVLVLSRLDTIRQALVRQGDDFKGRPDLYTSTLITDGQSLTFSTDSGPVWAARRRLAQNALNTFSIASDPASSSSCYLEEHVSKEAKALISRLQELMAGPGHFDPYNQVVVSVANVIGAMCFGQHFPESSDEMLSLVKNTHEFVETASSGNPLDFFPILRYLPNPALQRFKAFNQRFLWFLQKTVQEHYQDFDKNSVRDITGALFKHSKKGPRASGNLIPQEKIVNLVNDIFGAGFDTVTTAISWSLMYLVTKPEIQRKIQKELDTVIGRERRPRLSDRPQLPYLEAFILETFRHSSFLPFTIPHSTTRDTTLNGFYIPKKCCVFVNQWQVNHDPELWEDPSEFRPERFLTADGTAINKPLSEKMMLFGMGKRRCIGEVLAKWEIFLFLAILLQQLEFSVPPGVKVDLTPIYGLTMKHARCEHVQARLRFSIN
Sequence of Pyruvate kinase (Leishmania mexicana) (Q27686 2-499 E452W): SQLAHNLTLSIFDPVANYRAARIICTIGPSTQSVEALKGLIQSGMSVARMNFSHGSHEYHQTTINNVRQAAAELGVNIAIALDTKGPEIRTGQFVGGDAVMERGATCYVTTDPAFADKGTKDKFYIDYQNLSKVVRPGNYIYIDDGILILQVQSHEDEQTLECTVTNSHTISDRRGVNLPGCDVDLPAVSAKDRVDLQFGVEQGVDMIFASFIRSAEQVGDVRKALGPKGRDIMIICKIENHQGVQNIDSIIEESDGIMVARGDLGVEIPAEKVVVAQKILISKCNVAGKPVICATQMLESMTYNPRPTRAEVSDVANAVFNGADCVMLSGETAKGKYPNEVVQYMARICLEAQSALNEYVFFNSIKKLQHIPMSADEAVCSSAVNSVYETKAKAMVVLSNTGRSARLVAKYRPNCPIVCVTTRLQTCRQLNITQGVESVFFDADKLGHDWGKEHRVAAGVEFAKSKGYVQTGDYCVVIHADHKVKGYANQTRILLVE
Sequence of D(1A) dopamine receptor (Homo sapiens) (P21728 whole entry, looked up): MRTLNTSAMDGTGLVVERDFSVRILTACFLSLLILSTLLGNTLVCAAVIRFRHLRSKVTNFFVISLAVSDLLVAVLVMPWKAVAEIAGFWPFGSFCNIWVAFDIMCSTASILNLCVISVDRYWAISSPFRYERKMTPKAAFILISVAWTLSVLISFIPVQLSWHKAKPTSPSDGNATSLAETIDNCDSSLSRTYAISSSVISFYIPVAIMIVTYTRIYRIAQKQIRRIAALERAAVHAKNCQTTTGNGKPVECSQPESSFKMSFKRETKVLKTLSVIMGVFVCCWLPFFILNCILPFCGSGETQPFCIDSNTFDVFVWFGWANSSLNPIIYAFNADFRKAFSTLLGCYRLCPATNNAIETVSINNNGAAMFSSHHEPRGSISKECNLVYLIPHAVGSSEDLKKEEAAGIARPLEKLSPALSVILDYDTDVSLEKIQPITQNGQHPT
Sequence of DNA dC->dU-editing enzyme APOBEC-3G (Homo sapiens) (Q9HC16 whole entry, looked up): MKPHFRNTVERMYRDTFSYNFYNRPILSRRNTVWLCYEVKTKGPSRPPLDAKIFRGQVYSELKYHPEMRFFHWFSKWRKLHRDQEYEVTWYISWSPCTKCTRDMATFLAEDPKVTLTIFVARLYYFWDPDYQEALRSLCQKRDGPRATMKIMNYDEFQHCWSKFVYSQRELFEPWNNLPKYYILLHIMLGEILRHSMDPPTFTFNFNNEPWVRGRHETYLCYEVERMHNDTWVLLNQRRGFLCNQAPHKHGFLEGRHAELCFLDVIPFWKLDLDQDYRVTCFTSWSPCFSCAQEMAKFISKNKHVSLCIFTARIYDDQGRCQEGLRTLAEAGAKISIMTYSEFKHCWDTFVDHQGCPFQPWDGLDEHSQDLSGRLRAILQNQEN
Sequence of Glutaminase kidney isoform, mitochondrial (Homo sapiens) (O94925 whole entry, looked up, canonical isoform): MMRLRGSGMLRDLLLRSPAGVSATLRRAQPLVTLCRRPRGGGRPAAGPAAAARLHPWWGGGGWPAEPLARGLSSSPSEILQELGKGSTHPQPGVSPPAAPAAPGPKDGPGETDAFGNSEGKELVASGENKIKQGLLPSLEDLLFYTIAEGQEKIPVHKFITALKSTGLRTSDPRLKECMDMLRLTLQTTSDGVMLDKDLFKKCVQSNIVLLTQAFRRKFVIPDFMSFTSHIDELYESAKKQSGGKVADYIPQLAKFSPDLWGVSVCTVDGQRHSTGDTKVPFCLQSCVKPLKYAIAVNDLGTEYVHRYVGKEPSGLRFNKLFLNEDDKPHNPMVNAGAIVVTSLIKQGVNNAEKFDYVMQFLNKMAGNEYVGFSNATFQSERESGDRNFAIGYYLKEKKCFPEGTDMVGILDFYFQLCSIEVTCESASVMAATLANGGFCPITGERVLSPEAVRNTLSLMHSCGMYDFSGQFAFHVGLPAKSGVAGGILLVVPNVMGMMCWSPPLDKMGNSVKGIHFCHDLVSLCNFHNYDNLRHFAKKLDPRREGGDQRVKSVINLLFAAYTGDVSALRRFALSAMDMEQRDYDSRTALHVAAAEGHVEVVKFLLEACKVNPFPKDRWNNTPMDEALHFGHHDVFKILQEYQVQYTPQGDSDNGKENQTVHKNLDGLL

Regarding `N#C/C(=C\c1ccc(O)c(O)c1)C(=O)NCCCNC(=O)/C(C#N)=C/c1ccc(O)c(O)c1`, the result in [1] was inactive.
As to `O=c1oc(Cl)c(Cl)c2ccccc12`, the Potency in [2] is 12600 nM (active). For the same compound, in assay [3], the result was inactive.
For `C=C(C)[C@@H]1CC=C(C=O)CC1`, the result in assay [4], in assay [5], in [6], in assay [7], in [10] and in assay [11] was inactive. Also, the outcome in [12] and in assay [13] was inactive. Also, the Potency entry in [8] was “inactive”. The max response in assay [9] is -1.03%.
In the case of `COc1cc([C@@H]2c3cc4c(cc3[C@H](O)C3COC(=O)[C@@H]32)OCO4)cc(OC)c1OC` (stereo not given in full), the Potency in assay [14] is 32.6 nM (active). For the same compound, the compound was called inactive in [15] and in assay [16].
As to `Nc1nc2ccc(Cl)cc2c2nc(-c3ccco3)nn12`, the Potency entry in [17] is “inactive”. The Potency was 1300 nM (active) in assay [18] and 596 nM (active) in assay [19].
On to `COc1ccc2c(c1)CCC1C2CC[C@@]2(C)C1CC[C@@H]2NCCCCCCN1C(=O)C=CC1=O` (stereo not given in full), for which the max response in assay [20] is 27.3%.
